# Experiments:
# Conditions in all cases: concentration: 1 μM, replicates: in singlicate; n = 1
# [1] = system: CDK4-cyclinD3
# [2] = system: CDK4
# [3] = system: CDK5
# [4] = system: CDK7
# [5] = system: CDK8
# [6] = system: CDK9
# [7] = system: CDKL1
# [8] = system: CDKL2
# [9] = system: CDKL3
# [10] = system: CDKL5
# [11] = system: CHEK1
# [12] = system: CHEK2
# [13] = system: CIT
# [14] = system: CLK1
# [15] = system: CLK2
# [16] = system: CLK3
# [17] = system: CLK4
# [18] = system: CSF1R-autoinhibited
# [19] = system: CSF1R
# [20] = system: CSK
# 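Also: KINOMEscan kinase panel screen.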
Structure (SMILES),%Inh [1] [%],%Inh [2] [%],%Inh [3] [%],%Inh [4] [%],%Inh [5] [%],%Inh [6] [%],%Inh [7] [%],%Inh [8] [%],%Inh [9] [%],%Inh [10] [%],%Inh [11] [%],%Inh [12] [%],%Inh [13] [%],%Inh [14] [%],%Inh [15] [%],%Inh [16] [%],%Inh [17] [%],%Inh [18] [%],%Inh [19] [%],%Inh [20] [%]
Cc1ccc(NC(=O)c2ccnc(N3CCN(C)CC3)c2)cc1-c1ccc(C(=O)NCC2CC2)cc1 [GW775604],0,2,0,0,0,0,0,0,5,0,0,15,0,0,0,0,0,0,22,0
Nc1nc(-c2ccc3c(N)n[nH]c3c2)cc(N2CCCC2)n1 [GSK2227430],0,0,0,0,0,0,72,0,0,0,9,0,0,26,1,0,36,0,2,0
C[C@@H](Oc1cc(-n2cnc3ccc(NC(=O)NC(C)(C)C)cc32)sc1C(N)=O)c1ccccc1Cl [GSK346294],1,34,0,0,45,0,14,5,0,0,10,19,0,18,7,22,40,15,6,1
COc1ccc(CNC(=O)NC2CCN(c3ccnc(Nc4ccc(OC)cc4)n3)C2)cc1 (centres unmarked) [GSK1379727],0,48,0,0,42,0,4,21,0,0,0,27,19,19,0,0,14,16,0,0
NCC(NC(=O)c1cc(-c2cn[nH]c2)c(-c2ccnc3[nH]ccc23)s1)c1ccccc1.O=C(O)C(F)(F)F.O=C(O)C(F)(F)F (centres unmarked) [GSK1325775],41,0,0,93.7,33,64,34,53,68,48,37,86,96.6,74,68,70,66,0,26,10
CCn1cnc2c(N)ncnc21 [GW345098],0,0,28,20,7,0,25,0,0,0,12,0,6,30,18,69,1,0,0,0
COc1ccc(S(=O)(=O)NC2CCN(c3cc(C)nc(Nc4cccc(C#N)c4)n3)CC2)cc1.O=C(O)C(F)(F)F [GSK1653539],0,38,0,0,4,0,15,0,0,0,0,14,0,20,0,56,3,0,1,0
c1ccc(-c2cc(-c3c[nH]nc3-c3ccccn3)ccn2)cc1 [GW576604],0,49,0,0,13,0,0,0,0,0,0,6,27,5,12,0,11,26,0,0
Cc1c(Cn2c(C)nn3c(=O)cc(N4CCOC(C)C4)nc23)cccc1C(F)(F)F (centres unmarked) [GSK2344444],0,25,0,0,0,2,0,4,0,0,10,0,9,29,0,0,13,0,0,0
O=C(Nc1cccc(-c2nn3ncccc3c2-c2ccnc(Nc3cccc(C(F)(F)F)c3)n2)c1)c1c(F)cccc1F [GSK299495],9,18,0,0,24,0,0,14,0,0,5,0,0,18,100,0,25,8,98.1,88

# — article PMC5540273 (PLoS ONE, 2017)
